The text below walks through data of PubChem BioAssay.

Assay [1] can be described thus: A549 cell viability effects, profiling panel, calcein-AM fluorescence, 48 h, basal (AID 1162). The conditions noted are these: higher = more signal.
Assay [2] can be described thus: adipocyte viability effects, profiling panel, cell-based, 3T3-L1 adipocytes, calcein-AM fluorescence, 48 h, basal (AID 1163). Conditions: 3T3-L1 adipocytes viability, higher = more signal.
A short description of assay [3]: HepG2 cell viability effects, profiling panel, calcein-AM fluorescence, 48 h, basal (AID 1164). The conditions noted are these: higher = more signal.
Assay [4] is described as follows: MM1S cell viability effects, profiling panel, calcein-AM fluorescence, 48 h, basal (AID 1165).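 Also: viability of MM1S multiple myeloma cells under basal unstimulated conditions.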 Conditions: higher = more signal.
The nature of assay [5]: basal RPMI8226 viability, no added stimulus, profiling panel, cell-based, calcein-AM fluorescence, 48 h, PK04 Diversity Set (AID 1166).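 Also: cells grown under basal conditions without added stimulus.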 Conditions: RPMI8226 myeloma viability, higher = more signal.
A short description of assay [6]: basal HepG2 mitochondrial membrane potential changes, profiling panel, cell-based, JC-1 fluorescence, 24 h, 100 nL compound (AID 1167). Conditions: higher = more signal.
Assay [7] in a line: basal 3T3-L1 adipocyte mitochondrial potential changes, profiling panel, cell-based, JC-1 fluorescence, 3T3-L1 adipocytes, 24 h, 100 nL compound (AID 1168). The conditions noted are these: JC-1 mitochondrial fluorescence, higher = more signal, called active from +8 up or from −8 down.
A short description of assay [8]: basal RPMI8226 mitochondrial membrane potential changes, profiling panel, cell-based, JC-1 fluorescence, 24 h, 100 nL compound (AID 1169). The conditions noted are these: RPMI8226 myeloma, JC-1 mitochondrial potential fluorescence, higher = more signal.
A short description of assay [9]: basal MM1S mitochondrial membrane potential changes, profiling panel, cell-based, JC-1 fluorescence, 24 h, 100 nL compound (AID 1170). The conditions noted are these: higher = more signal.
Assay [10] can be described thus: A549 lung cancer cell viability effects, profiling panel, resazurin fluorescence, 24 h, PK04 Diversity Set (AID 1171). The conditions noted are these: higher = more signal, called active from +8 up or from −8 down.

Active and inactive are the calls of the source.
Also: test concentration not given here.

In the case of `COc1cc2c(cc1OC)CN(C(=O)[C@H]1[C@@H]3C(=O)O[C@@H](c4ccccc4)[C@@H](c4ccccc4)N3[C@@H](c3ccc(O)cc3)[C@]13C(=O)Nc1ccc(C#CC4(O)CCCCCC4)cc13)CC2`, the z-score was 0.273 in [1]; -0.0218 in assay [2]; -0.155 in assay [3]; -0.369 in [4]; -0.66 in assay [5]; -1.37 in assay [6]. Moreover, the z-score in assay [7] was -0.263 (inactive); in assay [8] it was -0.34; in assay [9], 0.432; in assay [10] it was 1.24 (inactive).
Turning to `CCN1C(C)=C(C(=O)OC)[C@@H](c2ccccc2)N2C(=O)[C@](O)(C(=O)OC)[C@@H](c3ccccc3)C(C(C)=O)=C12`, the z-score is 0.158 in assay [1]; 2.15 in assay [2]; -0.473 in [3]; 0.244 in [4]; -0.918 in [5]; 1.35 in assay [6]. Further, the z-score was 0.982 (inactive) in assay [7], 0.195 in assay [8], -0.14 in [9] and -0.468 (inactive) in assay [10].
As to `CC1=C([C@H](O)CCc2ccccc2)[C@H](CO)[C@@H]2C(=O)N(Cc3ccccc3)C(=O)[C@@H]2C1`, the z-score in [1] is -0.286; in assay [2], -0.0776; in assay [3] it was -0.352; in [4], -0.0162; in assay [5], 0.445; in assay [6] it was 0.567. The z-score in assay [7] is 0.714 (inactive); in assay [8], 0.331; in [9], -1.5; in [10], 0.76 (inactive).
On to `C=C(COC)C(=O)CC[C@H](OC(=O)c1ccccc1-c1ccccc1C(=O)O)c1cccc(OCCO)c1`, for which the z-score in assay [1] is -0.339; in assay [2], -0.765; in assay [3], -2.08; in assay [4], -1.12; in assay [5], -0.28; in assay [6], -2.01. The z-score in assay [7] was 0.414 (inactive); in assay [8] it was 0.231; in assay [9], -0.0895; in assay [10], -1.46 (inactive).
Consider `[N-]=[N+]=NCc1ccccc1C[C@@]1(C(=O)O)N=C(c2ccc(OCCCO)cc2)O[C@@H]1c1ccccc1N=[N+]=[N-]`, for which the z-score was 0.593 in assay [1]; 0.0001 in assay [2]; 0.435 in assay [3]; -1.52 in [4]; -2.27 in assay [5]; -1.58 in [6]. Moreover, the z-score is 0.428 (inactive) in [7], -0.898 in assay [8], -1.31 in [9] and -1.32 (inactive) in [10].
With `CO[C@@H]1COC(=O)CC=C[C@@H](C)[C@H](OC)COC(=O)CC=C[C@H]1C`, the z-score in assay [1] is 0.275; in [2] it was 0.793; in assay [3], 1.14; in assay [4], -1.03; in assay [5], 0.834; in assay [6], 0.692. In addition, the z-score in assay [7] was 0.502 (inactive); in assay [8], -0.793; in assay [9] it was 1.21; in [10], 0.756 (inactive).
In the case of `C=CCNC(=O)[C@H]1[C@@H]2C(=O)O[C@@H](c3ccccc3)[C@@H](c3ccccc3)N2[C@@H](c2ccc(O)cc2)[C@]12C(=O)Nc1ccc(C#CCNC(N)=O)cc12`, the z-score was 0.294 in [1]; 0.57 in assay [2]; -0.348 in assay [3]; -0.778 in assay [4]; -0.144 in [5]; -0.0995 in assay [6]. Also, the z-score in assay [7] is -0.0287 (inactive); in assay [8], 0.424; in assay [9] it was 0.716; in [10] it was 0.999 (inactive).
For `CO[C@H]1COC(=O)[C@H](CCSC)NC(=O)CC=C[C@@H](C)COC(=O)[C@@H](OCc2ccccc2)C=C[C@@H]1C`, the z-score is 0.349 in assay [1]; 0.507 in [2]; 0.0042 in assay [3]; 0.199 in assay [4]; -0.358 in assay [5]; 0.842 in assay [6]. The z-score in [7] is 1.23 (inactive); in assay [8] it was 0.365; in [9], 1.34; in assay [10] it was 0.613 (inactive).
On to `COc1ccc(CCNC(=O)[C@@]2(c3ccc([N+](=O)[O-])cc3)CC(=O)N(C(C)C)[C@@H]2c2ccc(CO)cc2)cc1`, for which the z-score is 0.755 in assay [1]; 1.52 in [2]; -0.627 in [3]; 0.701 in assay [4]; 0.159 in assay [5]; -0.0592 in assay [6]. For the same compound, the z-score in assay [7] was -0.209 (inactive); in [8], 1.05; in [9], 0.323; in assay [10], 0.1 (inactive).
Regarding `CC(C)NC(=O)[C@@]1(Cc2ccccc2I)c2ccccc2C(=O)N(C2CCCCC2)[C@H]1c1ccc(CO)cc1`, the z-score in assay [1] was 0.377; in assay [2] it was 0.967; in assay [3], -0.476; in assay [4], -0.533; in assay [5], -3.89; in assay [6], 1.54. In addition, the z-score is -0.68 (inactive) in assay [7], -0.941 in assay [8], -1.36 in [9] and 0.778 (inactive) in assay [10].
On to `CCCNC(=O)[C@@H]1c2ccccc2C(=O)N(Cc2cc(F)cc(C(F)(F)F)c2)[C@H]1c1ccc(CO)cc1`, for which the z-score in [1] is 1.68; in [2], 1.18; in assay [3], -0.0223; in [4], 0.168; in assay [5], 0.563; in assay [6], 2.07. In addition, the z-score in assay [7] was -0.31 (inactive); in [8] it was 0.693; in assay [9], 0.607; in assay [10] it was 1.54 (inactive).
For `Cc1ccc(S(=O)(=O)N[C@H]2COC(=O)CC=C[C@H](C)COC(=O)N[C@@H](C)C(=O)CC=C[C@@H]2C)cc1`, the z-score in [1] was -0.235; in [2], 0.538; in assay [3] it was 0.984; in assay [4], 0.399; in [5], -0.558; in [6], 1.27. The z-score is 0.946 (inactive) in assay [7], -0.614 in assay [8], 0.809 in assay [9] and 0.333 (inactive) in [10].
As to `CCCNC(=O)[C@@]1(Sc2ccc(C)cc2)CC(=O)N(Cc2ccccc2Cl)[C@@H]1c1ccc(CO)cc1`, the z-score is 0.648 in assay [1]; 2.79 in [2]; -0.597 in assay [3]; 0.189 in assay [4]; 0.154 in assay [5]; 0.00317 in assay [6]. Moreover, the z-score was 0.0754 (inactive) in assay [7], 0.653 in assay [8], 0.368 in [9] and 0.644 (inactive) in assay [10].
For `CCCC[C@@H]1C[C@H]1[C@@H](NC(=O)c1cccs1)c1ccc(Cl)cc1`, the z-score in assay [1] is -1.36; in [2], 1.11; in [3] it was -1.02; in [4], -0.992; in assay [5], -2.99; in assay [6] it was -1.16. The z-score in assay [7] is 0.53 (inactive); in [8], -0.912; in assay [9], -0.53; in assay [10] it was 0.6 (inactive).
